Growth data for nine molecules are collected here from PubChem BioAssay (NCI).

Molecules are shown by their SMILES. The panel holds about 83,000 compounds, 20% with a hit somewhere; the sample as a whole holds those more often.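 Values shown are percent growth following 48 h exposure of cells in 96-well plates to a single concentration of compound; below 10 was considered active.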 Values without a mark were called inactive. Activity calls are given as the source filed them.

Some test systems named below: SR leukemia; RPMI-8226 leukemia; OVCAR-8 ovarian; OVCAR-5 ovarian; OVCAR-4 ovarian; SK-OV-3 ovarian; IGROV1 ovarian; OVCAR-3 ovarian; HS 578T breast; NCI/ADR-RES ovarian; BT-549 breast; MDA-MB-435 melanoma; SW-620 colon; MCF7 breast; HCT-116 colon; HCC-2998 colon; KM12 colon; T-47D breast.
What all share (experiment): NCI-60 one-dose screen, 48 h (100 = growth as untreated, 0 = no growth, -100 = all killed)
Conditions in all cases: 10 µM unless noted

As to `NC(N)=Nc1ccc(Oc2cccc(Nc3ccc(Br)c(C(F)(F)F)c3)c2)cn1`, the growth in the experiment on SR leukemia was -50.7% (active); in the experiment on RPMI-8226 leukemia it was -40% (active); in the experiment on OVCAR-8 ovarian it was -60.6% (active); with OVCAR-5 ovarian it was -56.6% (active); in the experiment with OVCAR-4 ovarian, -75.2% (active); in the experiment with SK-OV-3 ovarian, 32.2%. The growth in the experiment on IGROV1 ovarian is -74.7% (active); in the experiment with OVCAR-3 ovarian, -94.3% (active); in the experiment on HS 578T breast, -15.3% (active); with NCI/ADR-RES ovarian it was 55.7%; with BT-549 breast, -2.65% (active); in the experiment on MDA-MB-435 melanoma, -89.1% (active). Moreover, the growth in the experiment with SW-620 colon was -79% (active); in the experiment with MCF7 breast, -56.8% (active); with HCT-116 colon it was -64.8% (active); in the experiment on HCC-2998 colon, -85.6% (active); in the experiment on KM12 colon, -72.5% (active).
On to `Nc1nc(N)c2c(n1)NC(c1ccc(Cl)cc1)CC(c1ccc(Nc3nc(NCCO)nc(N4CCOCC4)n3)cc1)=N2` (stereo unspecified), for which the growth in the experiment with SR leukemia is 8.95% (active); in the experiment with RPMI-8226 leukemia it was 38.9%; with OVCAR-8 ovarian, 72%; in the experiment with OVCAR-5 ovarian, 96.7%; in the experiment with OVCAR-4 ovarian, 93.8%; with SK-OV-3 ovarian, 103%. Besides, the growth in the experiment on IGROV1 ovarian was 78.8%; with OVCAR-3 ovarian, 73.2%; in the experiment on HS 578T breast, 65.9%; in the experiment on NCI/ADR-RES ovarian, 97.3%; in the experiment on MDA-MB-435 melanoma, 81.7%; with SW-620 colon it was 79.4%. The results for the growth in the experiment with MCF7 breast, with HCT-116 colon and with KM12 colon were 41.9%, 57.3% and 65.3%, respectively.
`COc1ccc(-n2c(SCc3n[nH]c(=S)o3)nc3ccc(Cl)cc3c2=O)cc1`: the growth with SR leukemia was 103%; in the experiment on RPMI-8226 leukemia, 101%; in the experiment on OVCAR-8 ovarian it was 101%; in the experiment on OVCAR-5 ovarian, 89.7%; in the experiment on OVCAR-4 ovarian, 99.3%; in the experiment with SK-OV-3 ovarian, 97.7%. Further, the growth with IGROV1 ovarian is 95.8%; in the experiment with HS 578T breast it was 93.9%; in the experiment with NCI/ADR-RES ovarian, 99.4%; in the experiment on T-47D breast, 97.6%; in the experiment on BT-549 breast it was 115%; in the experiment on MDA-MB-435 melanoma, 94.8%. In addition, the growth in the experiment on SW-620 colon was 97.8%; in the experiment with MCF7 breast, 90.6%; in the experiment with HCT-116 colon, 104%; in the experiment on HCC-2998 colon, 101%; with KM12 colon, 98.6%.
`Nc1nc(-c2cccc([N+](=O)[O-])c2)c(N=Nc2ccc([N+](=O)[O-])cc2Cl)s1`: the growth was 5.91% (active) in the experiment on SR leukemia; -6.23% (active) in the experiment with RPMI-8226 leukemia; 7.59% (active) with OVCAR-8 ovarian; 21% in the experiment with OVCAR-5 ovarian; 16.3% in the experiment with OVCAR-4 ovarian; -11% (active) with SK-OV-3 ovarian. Also, the growth in the experiment with IGROV1 ovarian was 30.6%; in the experiment with HS 578T breast it was -4.26% (active); in the experiment on NCI/ADR-RES ovarian it was 6.4% (active); in the experiment with T-47D breast it was 4.47% (active); in the experiment with BT-549 breast, -24.9% (active); with MDA-MB-435 melanoma, 6.11% (active). Also, the growth is 13% in the experiment with SW-620 colon; 2.17% (active) in the experiment on MCF7 breast; 0.397% (active) in the experiment on HCT-116 colon; 12.9% with HCC-2998 colon; 2.86% (active) with KM12 colon.
Regarding `COc1cc(OC)cc(C(=O)Nc2cccc(C#Cc3cccc4[nH]nc(N)c34)c2)c1`, the growth with SR leukemia is 16.6%; in the experiment with RPMI-8226 leukemia, 18.6%; in the experiment on OVCAR-8 ovarian, 31.2%; in the experiment on OVCAR-5 ovarian, 39.5%; in the experiment on OVCAR-4 ovarian, 53.9%; in the experiment with SK-OV-3 ovarian, 39.1%. Also, the growth in the experiment on IGROV1 ovarian is 20.4%; with OVCAR-3 ovarian it was 12.2%; in the experiment with HS 578T breast, -21.9% (active); in the experiment on NCI/ADR-RES ovarian, 34.2%; in the experiment with BT-549 breast it was 33.7%; with MDA-MB-435 melanoma, -38.1% (active). Further, the growth with SW-620 colon was 15.9%; in the experiment on MCF7 breast it was 26.2%; in the experiment with HCT-116 colon it was 13%; in the experiment on HCC-2998 colon it was 43.3%; in the experiment on KM12 colon, 12%.
Consider `CN(C)CCNC(=O)c1ccc(-c2nc3ccc4[nH]ncc4c3c3c2COCC3)cc1`, for which the growth is -25.1% (active) in the experiment with SR leukemia; 44.3% in the experiment with RPMI-8226 leukemia; 11% in the experiment with OVCAR-8 ovarian; 27.5% with OVCAR-5 ovarian; 2.78% (active) with OVCAR-4 ovarian; 14% with SK-OV-3 ovarian. For the same molecule, the growth with IGROV1 ovarian was 0.798% (active); in the experiment on OVCAR-3 ovarian, -6.74% (active); with HS 578T breast it was -19.6% (active); with NCI/ADR-RES ovarian, 92.2%; in the experiment on BT-549 breast it was -16.2% (active); in the experiment on MDA-MB-435 melanoma, 3.65% (active). Further, the growth in the experiment with SW-620 colon is 3.1% (active); with MCF7 breast, 0.287% (active); with HCT-116 colon it was 2.59% (active); in the experiment with HCC-2998 colon it was -20.8% (active); with KM12 colon, 16.4%.
`O=S(=O)(NCCNc1nccc(-n2cnc3ccccc32)n1)c1ccc(Cl)cc1`: the growth was 96.3% in the experiment on SR leukemia; 99.4% in the experiment on RPMI-8226 leukemia; 102% with OVCAR-8 ovarian; 91.7% in the experiment on OVCAR-5 ovarian; 95.2% in the experiment on OVCAR-4 ovarian; 112% in the experiment on SK-OV-3 ovarian. Besides, the growth in the experiment on IGROV1 ovarian was 98.2%; in the experiment on HS 578T breast it was 88.1%; with NCI/ADR-RES ovarian it was 97.8%; in the experiment on T-47D breast it was 97.1%; in the experiment on BT-549 breast, 99.3%; with MDA-MB-435 melanoma, 100%. Besides, the growth in the experiment on SW-620 colon is 100%; in the experiment with MCF7 breast, 87.9%; in the experiment on HCT-116 colon, 94.6%; in the experiment on HCC-2998 colon it was 101%; with KM12 colon, 97.1%.
With `NS(=O)(=O)c1ccc(Nc2cc(-c3ccccc3)nc(SCC(=O)c3ccccc3)n2)cc1`, the growth in the experiment on SR leukemia is 101%; in the experiment on RPMI-8226 leukemia, 93.7%; with OVCAR-8 ovarian it was 99.3%; with OVCAR-5 ovarian it was 104%; in the experiment on OVCAR-4 ovarian, 102%; in the experiment with SK-OV-3 ovarian, 110%. Besides, the growth in the experiment on IGROV1 ovarian was 97.4%; in the experiment on HS 578T breast, 107%; in the experiment on NCI/ADR-RES ovarian, 101%; in the experiment with T-47D breast it was 97.5%; with BT-549 breast, 97.6%; with MDA-MB-435 melanoma, 93.4%. In addition, the growth with SW-620 colon is 102%; in the experiment on MCF7 breast, 89.5%; with HCT-116 colon it was 101%; in the experiment on HCC-2998 colon it was 101%; in the experiment on KM12 colon, 102%.
Turning to `O=C(Nc1nonc1-c1ccccc1)c1ccc(C(F)(F)F)cc1`, the growth in the experiment on SR leukemia was 85.6%; in the experiment on RPMI-8226 leukemia, 74.2%; with OVCAR-8 ovarian, 86.6%; with OVCAR-5 ovarian, 100%; with OVCAR-4 ovarian, 91.2%; with SK-OV-3 ovarian, 112%. Moreover, the growth in the experiment on IGROV1 ovarian was 96.4%; in the experiment with HS 578T breast it was 101%; in the experiment on NCI/ADR-RES ovarian, 85.2%; in the experiment with T-47D breast it was 76%; in the experiment with BT-549 breast, 85.5%; with MDA-MB-435 melanoma, 82.7%. Further, the growth in the experiment on SW-620 colon was 94.6%; with MCF7 breast, 72.3%; in the experiment on HCT-116 colon, 86.2%; in the experiment with HCC-2998 colon, 101%; in the experiment on KM12 colon it was 97.4%.
